# Source: publication PMC7862700, “An all-to-all approach to the identification of sequence-specific readers for epigenetic DNA modifications on cytosine”
# Tests used:
# Experiment in all cases: DAPPL (digital affinity profiling via proximity ligation, sequencing); 10 mM Tris-HCl pH 7.5, 50 mM NaCl, 1 mM DTT, 4% glycerol, room temperature, 30 min; GST-TFs on glutathione beads, 16-mer random dsDNA library, 0.1% formaldehyde crosslink after washing; high values mean tight binding
# FLI1 = biological target: T1, FLI1 (Homo sapiens, UniProt Q01543 1-452); conditions: protein: recombinant; tags: N-terminal GST; dsDNA, one strand shown
# T1 sequence: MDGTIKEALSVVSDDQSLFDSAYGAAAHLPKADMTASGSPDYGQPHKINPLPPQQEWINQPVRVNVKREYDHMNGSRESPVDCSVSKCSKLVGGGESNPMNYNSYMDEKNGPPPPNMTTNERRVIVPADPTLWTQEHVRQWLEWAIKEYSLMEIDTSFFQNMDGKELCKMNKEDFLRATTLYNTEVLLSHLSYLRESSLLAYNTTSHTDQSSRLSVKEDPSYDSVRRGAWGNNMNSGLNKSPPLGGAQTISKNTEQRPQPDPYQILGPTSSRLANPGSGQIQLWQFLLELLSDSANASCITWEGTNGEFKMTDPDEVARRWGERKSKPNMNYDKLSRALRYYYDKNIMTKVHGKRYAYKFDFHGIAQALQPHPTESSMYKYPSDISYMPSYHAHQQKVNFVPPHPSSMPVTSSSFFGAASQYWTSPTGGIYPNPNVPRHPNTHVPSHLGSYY
# How it was run: (§1)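 Each value of binding signal is a hexamer's read frequency for a factor divided by the same hexamer's frequency in the tag-only sample. Barcoded, bead-captured GST fusions of human transcription factors made in yeast were pooled with that sample and incubated with 200 nmole of a random double-stranded 16-mer DNA library in Tris/NaCl/DTT/glycerol buffer at room temperature for 30 min. Washing, 0.1% formaldehyde crosslinking, proximity ligation, PCR and Illumina NextSeq500 sequencing followed.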
# ELK1 = biological target: T2, ELK1 (Homo sapiens, UniProt P19419 1-428); conditions: protein: recombinant; tags: N-terminal GST; dsDNA, one strand shown
# T2 sequence: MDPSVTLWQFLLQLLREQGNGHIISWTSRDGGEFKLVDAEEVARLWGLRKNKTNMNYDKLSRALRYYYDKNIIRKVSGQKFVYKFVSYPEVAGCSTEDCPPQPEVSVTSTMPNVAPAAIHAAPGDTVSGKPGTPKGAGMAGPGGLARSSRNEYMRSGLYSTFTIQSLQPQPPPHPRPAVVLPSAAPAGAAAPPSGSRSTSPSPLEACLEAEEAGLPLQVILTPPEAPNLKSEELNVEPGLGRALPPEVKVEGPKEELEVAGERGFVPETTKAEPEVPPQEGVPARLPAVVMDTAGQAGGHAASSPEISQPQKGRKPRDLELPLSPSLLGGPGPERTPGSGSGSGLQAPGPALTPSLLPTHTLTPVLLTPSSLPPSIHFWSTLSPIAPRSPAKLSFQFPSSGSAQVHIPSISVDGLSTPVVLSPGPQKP
# How it was run: as §1
# GABPA = biological target: T3, GABPA (Homo sapiens, UniProt Q06546 1-454); conditions: protein: recombinant; tags: N-terminal GST; dsDNA, one strand shown
# T3 sequence: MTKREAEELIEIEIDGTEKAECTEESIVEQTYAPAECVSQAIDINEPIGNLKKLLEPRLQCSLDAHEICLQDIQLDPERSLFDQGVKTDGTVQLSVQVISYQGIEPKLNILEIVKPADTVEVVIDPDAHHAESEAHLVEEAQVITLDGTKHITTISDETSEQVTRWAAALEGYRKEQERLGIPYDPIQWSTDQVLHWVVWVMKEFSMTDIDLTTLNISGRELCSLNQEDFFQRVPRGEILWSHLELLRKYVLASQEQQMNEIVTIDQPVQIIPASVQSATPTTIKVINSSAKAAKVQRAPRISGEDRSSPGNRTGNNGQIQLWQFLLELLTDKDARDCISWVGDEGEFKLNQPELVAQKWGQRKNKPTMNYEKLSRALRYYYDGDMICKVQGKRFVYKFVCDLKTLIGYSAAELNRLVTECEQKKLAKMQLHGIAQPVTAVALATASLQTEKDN
# How it was run: as §1
# ERG = biological target: T4, ERG (Homo sapiens, UniProt P11308 1-479); conditions: protein: recombinant; tags: N-terminal GST; dsDNA, one strand shown
# T4 sequence: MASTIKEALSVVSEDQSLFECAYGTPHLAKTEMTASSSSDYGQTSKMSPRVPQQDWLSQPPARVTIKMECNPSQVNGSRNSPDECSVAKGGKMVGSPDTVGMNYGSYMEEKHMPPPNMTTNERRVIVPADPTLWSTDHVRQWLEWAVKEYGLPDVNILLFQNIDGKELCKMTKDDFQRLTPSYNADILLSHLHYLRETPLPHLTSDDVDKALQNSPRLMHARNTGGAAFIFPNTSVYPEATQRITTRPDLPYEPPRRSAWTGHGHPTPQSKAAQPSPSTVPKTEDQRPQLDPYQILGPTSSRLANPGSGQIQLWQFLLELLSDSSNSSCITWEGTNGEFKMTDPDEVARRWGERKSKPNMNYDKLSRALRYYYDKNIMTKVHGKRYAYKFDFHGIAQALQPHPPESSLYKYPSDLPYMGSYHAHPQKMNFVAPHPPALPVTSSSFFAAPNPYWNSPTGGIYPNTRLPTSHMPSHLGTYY
# How it was run: as §1
# ELF1 = ELF1 (Homo sapiens, UniProt P32519 1-619); conditions: protein: recombinant; tags: N-terminal GST; dsDNA, one strand shown
# Chain of ELF1 (P32519 whole entry): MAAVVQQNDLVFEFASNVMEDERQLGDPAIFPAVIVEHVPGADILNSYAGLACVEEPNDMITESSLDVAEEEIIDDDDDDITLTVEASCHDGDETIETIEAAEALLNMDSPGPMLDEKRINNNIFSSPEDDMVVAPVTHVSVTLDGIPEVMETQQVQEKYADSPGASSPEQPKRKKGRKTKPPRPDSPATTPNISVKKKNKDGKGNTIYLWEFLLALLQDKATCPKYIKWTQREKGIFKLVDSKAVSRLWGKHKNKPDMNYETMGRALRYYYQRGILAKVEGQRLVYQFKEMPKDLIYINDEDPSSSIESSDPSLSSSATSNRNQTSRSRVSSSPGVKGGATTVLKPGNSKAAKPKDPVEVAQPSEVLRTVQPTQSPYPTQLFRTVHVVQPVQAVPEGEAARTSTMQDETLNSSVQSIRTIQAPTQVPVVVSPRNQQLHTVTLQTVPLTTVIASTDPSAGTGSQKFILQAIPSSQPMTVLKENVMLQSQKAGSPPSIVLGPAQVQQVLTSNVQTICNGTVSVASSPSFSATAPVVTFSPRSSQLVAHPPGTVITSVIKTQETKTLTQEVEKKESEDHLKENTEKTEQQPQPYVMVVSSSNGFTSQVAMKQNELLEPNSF
# How it was run: as §1
# EHF = biological target: T5, EHF (Homo sapiens, UniProt Q9NZC4 1-300); conditions: protein: recombinant; tags: N-terminal GST; dsDNA, one strand shown
# T5 sequence: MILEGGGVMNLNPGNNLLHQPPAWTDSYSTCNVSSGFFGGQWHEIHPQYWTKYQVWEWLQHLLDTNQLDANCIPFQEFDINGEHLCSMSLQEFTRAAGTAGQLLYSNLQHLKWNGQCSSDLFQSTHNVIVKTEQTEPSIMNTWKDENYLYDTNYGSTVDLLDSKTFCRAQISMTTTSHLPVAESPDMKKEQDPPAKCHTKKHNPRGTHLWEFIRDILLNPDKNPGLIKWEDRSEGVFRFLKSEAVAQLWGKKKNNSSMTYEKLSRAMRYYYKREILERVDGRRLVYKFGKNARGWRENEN
# How it was run: as §1
# SPI1 = SPI1 (Homo sapiens, UniProt P17947 1-270); conditions: protein: recombinant; tags: N-terminal GST; dsDNA, one strand shown
# How it was run: as §1
# SPIB = SPIB (Homo sapiens, UniProt Q01892 1-262); conditions: protein: recombinant; tags: N-terminal GST; dsDNA, one strand shown
# Chain of SPIB (Q01892 whole entry): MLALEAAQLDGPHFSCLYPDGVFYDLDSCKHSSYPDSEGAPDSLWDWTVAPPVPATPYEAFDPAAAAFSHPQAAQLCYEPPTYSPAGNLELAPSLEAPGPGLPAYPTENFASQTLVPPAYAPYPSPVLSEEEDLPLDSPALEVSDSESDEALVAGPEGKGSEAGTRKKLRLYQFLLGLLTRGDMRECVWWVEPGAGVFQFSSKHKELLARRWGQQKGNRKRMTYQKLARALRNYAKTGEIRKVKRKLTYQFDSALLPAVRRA
# How it was run: as §1
# ELK3 = biological target: T6, ELK3 (Homo sapiens, UniProt P41970 1-407); conditions: protein: recombinant; tags: N-terminal GST; dsDNA, one strand shown
# T6 sequence: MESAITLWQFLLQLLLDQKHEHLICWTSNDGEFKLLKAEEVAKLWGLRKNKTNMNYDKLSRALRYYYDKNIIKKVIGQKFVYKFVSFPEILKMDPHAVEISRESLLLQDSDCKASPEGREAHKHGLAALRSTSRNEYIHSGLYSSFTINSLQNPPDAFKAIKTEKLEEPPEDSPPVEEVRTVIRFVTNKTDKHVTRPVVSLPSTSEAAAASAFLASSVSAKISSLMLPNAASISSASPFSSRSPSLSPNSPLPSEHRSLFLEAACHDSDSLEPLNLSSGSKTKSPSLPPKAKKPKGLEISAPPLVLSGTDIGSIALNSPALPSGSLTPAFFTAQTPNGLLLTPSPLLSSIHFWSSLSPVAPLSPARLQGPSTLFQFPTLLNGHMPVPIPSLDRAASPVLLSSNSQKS
# How it was run: as §1
# FEV = biological target: T7, FEV (Homo sapiens, UniProt Q99581 1-238); conditions: protein: recombinant; tags: N-terminal GST; dsDNA, one strand shown
# T7 sequence: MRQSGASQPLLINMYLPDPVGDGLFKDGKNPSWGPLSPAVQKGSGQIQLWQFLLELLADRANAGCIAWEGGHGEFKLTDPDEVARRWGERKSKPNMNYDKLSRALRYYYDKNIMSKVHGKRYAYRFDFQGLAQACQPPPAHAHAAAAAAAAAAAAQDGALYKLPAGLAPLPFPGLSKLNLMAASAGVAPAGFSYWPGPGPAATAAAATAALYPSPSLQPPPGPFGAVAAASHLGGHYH
# How it was run: as §1
# ETV5 = ETV5 (Homo sapiens, UniProt P41161 1-510); conditions: protein: recombinant; tags: N-terminal GST; dsDNA, one strand shown
# Chain of ETV5 (P41161 whole entry): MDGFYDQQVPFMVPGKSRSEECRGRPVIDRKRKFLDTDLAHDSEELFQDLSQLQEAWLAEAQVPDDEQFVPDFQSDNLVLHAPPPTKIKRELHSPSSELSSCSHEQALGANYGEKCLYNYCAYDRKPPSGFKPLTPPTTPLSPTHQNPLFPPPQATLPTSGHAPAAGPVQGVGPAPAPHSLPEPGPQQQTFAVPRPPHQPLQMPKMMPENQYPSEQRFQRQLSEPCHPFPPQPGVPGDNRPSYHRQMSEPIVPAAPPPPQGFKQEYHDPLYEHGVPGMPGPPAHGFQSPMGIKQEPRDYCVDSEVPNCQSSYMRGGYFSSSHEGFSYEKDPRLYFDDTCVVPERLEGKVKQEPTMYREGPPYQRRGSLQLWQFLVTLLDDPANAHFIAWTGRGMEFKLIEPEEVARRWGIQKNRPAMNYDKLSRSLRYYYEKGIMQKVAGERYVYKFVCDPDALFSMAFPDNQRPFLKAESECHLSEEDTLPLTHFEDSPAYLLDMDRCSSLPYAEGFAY
# How it was run: as §1
# HSF1 = HSF1 (Homo sapiens, UniProt Q00613 1-529); conditions: protein: recombinant; tags: N-terminal GST; chain copies: 3; dsDNA, one strand shown
# Chain of HSF1 (Q00613 whole entry): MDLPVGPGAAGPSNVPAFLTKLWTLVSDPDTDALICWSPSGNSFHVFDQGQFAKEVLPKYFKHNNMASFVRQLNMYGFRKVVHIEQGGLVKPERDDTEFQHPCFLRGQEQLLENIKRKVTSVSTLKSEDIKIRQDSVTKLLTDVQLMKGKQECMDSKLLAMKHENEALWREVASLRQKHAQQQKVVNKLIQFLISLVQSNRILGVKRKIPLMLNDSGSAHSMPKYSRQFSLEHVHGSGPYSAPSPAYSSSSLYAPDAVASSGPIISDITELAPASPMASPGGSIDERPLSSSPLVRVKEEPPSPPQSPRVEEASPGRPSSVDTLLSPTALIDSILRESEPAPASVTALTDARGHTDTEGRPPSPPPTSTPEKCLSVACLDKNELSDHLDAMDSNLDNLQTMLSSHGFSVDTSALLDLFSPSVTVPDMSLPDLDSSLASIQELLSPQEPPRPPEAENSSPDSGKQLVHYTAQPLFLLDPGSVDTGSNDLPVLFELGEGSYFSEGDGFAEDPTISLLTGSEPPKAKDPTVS
# How it was run: as §1
# SPIC = biological target: T8, SPIC (Homo sapiens, UniProt Q8N5J4 1-248); conditions: protein: recombinant; tags: N-terminal GST; dsDNA, one strand shown
# T8 sequence: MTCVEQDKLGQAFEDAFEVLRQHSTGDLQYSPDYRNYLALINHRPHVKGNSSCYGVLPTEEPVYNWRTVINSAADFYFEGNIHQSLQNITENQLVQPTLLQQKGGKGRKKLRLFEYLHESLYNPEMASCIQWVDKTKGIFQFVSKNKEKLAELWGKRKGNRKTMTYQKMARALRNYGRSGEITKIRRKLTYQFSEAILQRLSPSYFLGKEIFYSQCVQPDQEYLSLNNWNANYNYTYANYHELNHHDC
# How it was run: as §1
# ELF4 = ELF4 (Homo sapiens, UniProt Q99607 1-663); conditions: protein: recombinant; tags: N-terminal GST; dsDNA, one strand shown
# Chain of ELF4 (Q99607 whole entry): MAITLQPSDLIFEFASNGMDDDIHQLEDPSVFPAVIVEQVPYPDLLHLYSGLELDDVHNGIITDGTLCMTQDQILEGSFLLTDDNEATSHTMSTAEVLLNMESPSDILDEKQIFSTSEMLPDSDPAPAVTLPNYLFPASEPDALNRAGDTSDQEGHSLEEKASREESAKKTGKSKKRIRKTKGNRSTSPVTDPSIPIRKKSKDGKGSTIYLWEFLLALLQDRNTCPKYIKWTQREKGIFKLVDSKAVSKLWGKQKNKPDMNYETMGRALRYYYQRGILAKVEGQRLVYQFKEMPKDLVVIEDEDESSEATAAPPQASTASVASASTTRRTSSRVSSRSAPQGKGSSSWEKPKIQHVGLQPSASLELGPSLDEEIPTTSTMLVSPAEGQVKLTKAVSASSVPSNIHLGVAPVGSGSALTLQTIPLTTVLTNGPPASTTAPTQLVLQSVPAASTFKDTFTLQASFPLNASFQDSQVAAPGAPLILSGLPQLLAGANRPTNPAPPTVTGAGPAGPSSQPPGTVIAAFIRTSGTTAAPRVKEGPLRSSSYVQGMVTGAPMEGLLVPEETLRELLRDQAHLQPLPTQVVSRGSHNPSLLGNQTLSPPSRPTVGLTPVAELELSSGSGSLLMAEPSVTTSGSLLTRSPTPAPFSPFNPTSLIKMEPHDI
# How it was run: as §1
# ELK4 = biological target: T9, ELK4 (Homo sapiens, UniProt P28324-2 1-405); conditions: protein: recombinant; tags: N-terminal GST; dsDNA, one strand shown
# T9 sequence: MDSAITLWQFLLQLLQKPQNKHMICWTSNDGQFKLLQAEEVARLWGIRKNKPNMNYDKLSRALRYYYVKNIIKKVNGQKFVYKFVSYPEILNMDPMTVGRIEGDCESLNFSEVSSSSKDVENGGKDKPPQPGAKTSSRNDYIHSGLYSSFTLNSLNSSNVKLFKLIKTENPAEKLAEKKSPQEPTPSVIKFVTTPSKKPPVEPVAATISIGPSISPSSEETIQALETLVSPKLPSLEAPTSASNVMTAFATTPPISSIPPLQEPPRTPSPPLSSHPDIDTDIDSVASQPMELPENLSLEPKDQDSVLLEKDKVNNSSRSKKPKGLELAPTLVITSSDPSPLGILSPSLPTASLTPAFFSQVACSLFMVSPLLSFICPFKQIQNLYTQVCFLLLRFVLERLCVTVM
# How it was run: as §1
# ETV2 = biological target: T10, ETV2 (Homo sapiens, UniProt O00321 1-342); conditions: protein: recombinant; tags: N-terminal GST; dsDNA, one strand shown
# T10 sequence: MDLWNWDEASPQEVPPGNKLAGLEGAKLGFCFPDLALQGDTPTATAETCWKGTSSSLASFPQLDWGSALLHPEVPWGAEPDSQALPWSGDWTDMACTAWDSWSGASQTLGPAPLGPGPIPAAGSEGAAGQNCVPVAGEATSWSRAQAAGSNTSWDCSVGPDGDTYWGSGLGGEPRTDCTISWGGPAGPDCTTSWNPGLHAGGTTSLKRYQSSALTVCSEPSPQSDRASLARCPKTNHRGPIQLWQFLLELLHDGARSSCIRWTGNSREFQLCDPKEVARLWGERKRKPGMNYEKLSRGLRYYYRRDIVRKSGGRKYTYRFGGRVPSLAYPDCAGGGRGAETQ
# How it was run: as §1
# ELF3 = biological target: T11, ELF3 (Homo sapiens, UniProt P78545 1-371); conditions: protein: recombinant; tags: N-terminal GST; dsDNA, one strand shown
# T11 sequence: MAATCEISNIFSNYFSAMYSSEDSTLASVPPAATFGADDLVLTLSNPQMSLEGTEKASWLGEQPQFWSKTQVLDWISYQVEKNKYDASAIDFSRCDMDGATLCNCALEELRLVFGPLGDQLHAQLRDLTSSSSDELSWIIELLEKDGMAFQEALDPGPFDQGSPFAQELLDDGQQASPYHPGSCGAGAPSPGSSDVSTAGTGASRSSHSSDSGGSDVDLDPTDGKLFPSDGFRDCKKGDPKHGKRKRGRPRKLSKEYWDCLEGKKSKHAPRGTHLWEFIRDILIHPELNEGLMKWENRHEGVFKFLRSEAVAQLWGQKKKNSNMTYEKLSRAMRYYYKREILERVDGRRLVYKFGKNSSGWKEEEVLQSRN
# How it was run: as §1
# CRX = CRX (Homo sapiens, UniProt O43186 1-299); conditions: protein: recombinant; tags: N-terminal GST; dsDNA, one strand shown
# Chain of CRX (O43186 whole entry): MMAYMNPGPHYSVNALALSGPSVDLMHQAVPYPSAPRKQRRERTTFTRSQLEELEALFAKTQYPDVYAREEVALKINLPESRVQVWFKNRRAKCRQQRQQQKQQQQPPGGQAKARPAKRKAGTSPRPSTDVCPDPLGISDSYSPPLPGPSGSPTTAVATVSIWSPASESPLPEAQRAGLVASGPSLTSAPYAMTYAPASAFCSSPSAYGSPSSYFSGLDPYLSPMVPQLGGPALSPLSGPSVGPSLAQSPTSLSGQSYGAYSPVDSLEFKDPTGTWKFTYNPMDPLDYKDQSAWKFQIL
# How it was run: as §1
# ETV1 = ETV1 (Homo sapiens, UniProt P50549 1-477); conditions: protein: recombinant; tags: N-terminal GST; dsDNA, one strand shown
# Chain of ETV1 (P50549 whole entry): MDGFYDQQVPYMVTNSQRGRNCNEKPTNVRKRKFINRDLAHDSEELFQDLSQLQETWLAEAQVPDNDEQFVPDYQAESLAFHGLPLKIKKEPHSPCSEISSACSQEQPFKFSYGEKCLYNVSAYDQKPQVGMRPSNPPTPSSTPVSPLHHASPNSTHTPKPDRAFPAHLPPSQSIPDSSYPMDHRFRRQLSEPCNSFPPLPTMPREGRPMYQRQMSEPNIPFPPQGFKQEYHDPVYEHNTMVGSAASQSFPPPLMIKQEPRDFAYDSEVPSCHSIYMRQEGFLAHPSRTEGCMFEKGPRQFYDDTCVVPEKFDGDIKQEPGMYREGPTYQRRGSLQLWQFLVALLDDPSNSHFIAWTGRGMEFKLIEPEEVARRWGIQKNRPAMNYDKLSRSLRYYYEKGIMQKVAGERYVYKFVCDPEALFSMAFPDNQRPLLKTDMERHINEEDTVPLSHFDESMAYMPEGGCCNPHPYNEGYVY
# How it was run: as §1
sequence,measurement,setting,value
TCCTCC,binding signal,FLI1,"1.47 fold enrichment (6-mer frequency, TF over GST control)"
same,binding signal,ELK1,"1.61 fold enrichment (6-mer frequency, TF over GST control)"
same,binding signal,GABPA,"1.49 fold enrichment (6-mer frequency, TF over GST control)"
same,binding signal,ERG,"1.58 fold enrichment (6-mer frequency, TF over GST control)"
same,binding signal,ELF1,"1.52 fold enrichment (6-mer frequency, TF over GST control)"
same,binding signal,EHF,"1.61 fold enrichment (6-mer frequency, TF over GST control)"
same,binding signal,SPI1,"1.68 fold enrichment (6-mer frequency, TF over GST control)"
same,binding signal,SPIB,"1.6 fold enrichment (6-mer frequency, TF over GST control)"
same,binding signal,ELK3,"1.55 fold enrichment (6-mer frequency, TF over GST control)"
same,binding signal,FEV,"1.55 fold enrichment (6-mer frequency, TF over GST control)"
same,binding signal,ETV5,"1.59 fold enrichment (6-mer frequency, TF over GST control)"
same,binding signal,HSF1,"1.27 fold enrichment (6-mer frequency, TF over GST control)"
same,binding signal,SPIC,"1.57 fold enrichment (6-mer frequency, TF over GST control)"
same,binding signal,ELF4,"1.62 fold enrichment (6-mer frequency, TF over GST control)"
same,binding signal,ELK4,"1.48 fold enrichment (6-mer frequency, TF over GST control)"
same,binding signal,ETV2,"1.86 fold enrichment (6-mer frequency, TF over GST control)"
same,binding signal,ELF3,"1.22 fold enrichment (6-mer frequency, TF over GST control)"
same,binding signal,CRX,"1.4 fold enrichment (6-mer frequency, TF over GST control)"
same,binding signal,ETV1,"1.53 fold enrichment (6-mer frequency, TF over GST control)"
